This note sets out measurements from PubChem BioAssay AID434990 (Southern Research Specialized Biocontainment Screening …, 2010).

Activity calls are given as the source filed them.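 How the source made its calls: active means inhibition above 40% at one or more tested concentrations in the dose response counterscreen; inactive means inhibition below 40% at every dose tested.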

The nature of this experiment: general Salmonella growth or reporter suppression – synthesized compounds, round 3, counter-screen for PhoP regulon inhibitor project, SAR follow-up (AID 434990). The note with it: S. Typhimurium counter-screen GFP reporter fluorescence, 4 h; series mostly up to 150 µM. Background: The purpose of a counterscreen is to sort out artefacts and off-target activity.
Regarding `O=C(Nc1cccc(I)c1)N1CCCN(Cc2ccccc2F)C1`, the outcome was inactive. The entry for `N#Cc1ccc(NC(=S)NCc2ccc(Cl)cc2)cc1` is “inactive”; for `O=C(Nc1ccc(Cl)cc1)N1CCCN(Cc2ccccc2Br)C1` it is “inactive”; for `Cc1ccc(NC(=O)N2CCCN(Cc3ccccc3F)C2)cc1` it is “inactive”.

In the case of `S=C(NCCc1ccc(Cl)cc1)Nc1ccncc1`, the molecule was called inactive.

As for `COc1ccccc1CNC(=S)Nc1ccncc1`, the molecule was called inactive. The entry for `Cc1cccc(NC(=O)N2CCCN(Cc3ccccc3F)C2)c1` is “inactive”; for `O=C(Nc1ccc(Cl)cc1)N1CCCN(Cc2ccc(Br)cc2)C1` it is “inactive”; for `O=C(Nc1cccc(C(F)(F)F)c1)N1CCCN(Cc2ccccc2F)C1` it is “inactive”.

In the case of `Cc1ccccc1CNC(=S)Nc1ccncc1`, the outcome was inactive. `N#Cc1ccccc1NC(=S)NCc1ccc(Cl)cc1`: the molecule was called inactive. The entry for `O=C(Nc1ccc(I)cc1)N1CCCN(Cc2ccccc2F)C1` is “inactive”; for `O=C(Nc1cccc(F)c1)N1CCCN(Cc2ccccc2F)C1` it is “inactive”; for `O=C1C2=C(Nc3ccccc3SC2c2cccc(I)c2)c2ccccc21` (centres undefined) it is “inactive”.
